# Source: PubChem BioAssay
# HepG2 viability – qHTS for Inhibitors of TGF-b: Cytotox Counterscreen | Potency, µM (doses to about 46.1 µM), hits mostly cytotoxic | HepG2 CAGA-GFP viability, ATP luminescence, 18 h | 410,000 compounds, 0.76% hits
#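 CellTiter-Glo luminescence gave cytotoxicity after 18 hours at 37 degrees C. The cells were HepG2 CAGA-GFP in 1% FBS DMEM, stimulated with 500 pg/mL TGF-beta after compound addition. %Activity was normalised to no-cell wells (complete cell-killing) and DMSO (no toxicity), and curves were fitted and classified.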
# ATXN viability – Viability Counterscreen for Primary qHTS for Inhibitors of ATXN expression; S2 cells (HEK-293 line with an ATXN2-luciferase reporter) viability, CellTiter-Fluor protease fluorescence, 24 h; Potency, µM (series often up to 56.7 µM), most hits filed as cytotoxic; 400,000 compounds, 0.49% hits; AID 651635, 2014; note: nearly all actives have a fitted effect of over 40% in size
# ATXN2 expr inh – Primary qHTS for Inhibitors of ATXN expression. HEK-293 ATXN2-luciferase reporter, luminescence, 24 h. Potency, µM (titrated, usually from 57 µM), most hits filed as inhibitors. 360,000 compounds, 0.72% hits. AID 1745845, 2022; note: nearly all actives have a fitted effect of over 55% in size
#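 qHTS (up to 57 uM final) was run with 24 h compound exposure of reporter cells at 37 °C. Each well was multiplexed: SteadyGlo luminescence measured ATXN2-luciferase expression after a fluorogenic Gly-Phe-AFC viability readout (25 uM final).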
# TGFb inhibitor – qHTS for Inhibitors of TGF-b; HepG2 CAGA-GFP TGF-b/SMAD3 reporter, GFP fluorescence, 18 h; TGF-beta stimulated, 500 pg/mL final; Potency, µM (top dose mostly 46.1 µM), hits mostly inhibitors; 410,000 compounds, 1.2% hits; note: nearly all actives have a fitted effect of over 65% in size
#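 Cell-based qHTS in HEPG2 carrying a CAGA-GFP Smad reporter; compounds added before 500 pg/mL final TGF-beta, 18 h incubation at 37 degrees C, GFP fluorescence quantified per cell by imaging cytometry.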
# DT40 TDP1 no CPT – qHTS for Inhibitors of human tyrosyl-DNA phosphodiesterase 1 (TDP1): qHTS in cells in absence of CPT. DT40 Tdp1-/- hTDP1 cells, no CPT, ATP luminescence, 48 h. Potency, µM (titrated, usually from 46.2 µM), usual class: inhibitors. 420,000 compounds, 15% hits. AID 686978, 2013; note: nearly all actives have a fitted effect of over 55% in size
#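 Readout: luminescence from CellTiter-Glo after 30 min in the dark at RT. Cells: DT40 Tdp1-/- with stable hTDP1, 400/well. Exposure: compounds alone, ≥48 hr, 37 °C.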
# DT40 TDP1 CPT – qHTS for Inhibitors of human tyrosyl-DNA phosphodiesterase 1 (TDP1): qHTS in cells in presence of CPT; chicken DT40 Tdp1-/-;hTDP1 cells + 20 nM CPT, ATP luminescence, 48 h; Potency, µM (top dose mostly 46.2 µM), most hits filed as inhibitors; 420,000 compounds, 12% hits; AID 686979, 2013; note: nearly all actives have a fitted effect of over 55% in size
#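 Chicken DT40 Tdp1-/- cells complemented with human TDP1, 400 cells/well, exposed to compounds plus 20 nM camptothecin for at least 48 h at 37 C; viability read as ATP content by CellTiter-Glo luminescence.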
# Hits are given with their value; – = inactive; ? = inconclusive; · = no result given; [ ] = remark or other dose. Sampled rows, rich in hits. Any-hit rate of the full collection: about 17%. Calls come from the whole dose curve; as a rule, active = well fitted curve in the direction sought with a large enough effect; inconclusive = small, poorly fitted or top-dose-only effect, or another doubt; inactive = no such curve, though single readings can be large; an effect the other way counts as inactive or inconclusive.
SMILES,HepG2 viability,ATXN viability,ATXN2 expr inh,TGFb inhibitor,DT40 TDP1 no CPT,DT40 TDP1 CPT
COc1ccccc1CCc1nnc(CCC(=O)NCC[C@@H]2C[C@@H]3C=C[C@H]2C3)o1,–,–,–,–,18.4µM,14.6µM
Cc1ccc(Sc2nc(-c3ccccc3)nnc2C(F)(F)F)cc1,–,?,?,–,21µM,21µM
COc1cc(NC(=O)c2ccc(-c3cn[nH]c3)c3ccoc23)cc(OC)c1OC,–,?,–,–,13µM,11.6µM
OC[C@H]1O[C@@H](c2nc(-c3ccccc3Br)no2)[C@H](O)[C@@H](O)[C@H]1O,–,–,–,–,–,–
Cn1cccc1C(=O)N1CCC2(CCCN(Cc3ccncc3)C2)CC1,·,·,·,·,–,–
COCCNC(=O)C(c1ccncc1)N(Cc1ccccc1)C(=O)Cn1nnc2ccccc21 (configuration not stated),–,–,–,–,–,–
O=C(O)c1ccc(N=N/C(=N\Nc2ccc(C(=O)O)cc2)c2ccccc2)cc1,–,13µM,–,–,?,–
Cc1c(C(=O)OC2CCC(C)CC2)[nH]c2c1C(=O)CC(c1ccc(F)cc1)C2 (configuration not stated),–,·,·,–,18µM,?
COc1ccc(S(=O)(=O)N(C)C)cc1NC(=O)COc1ccc2c(c1)CCC2,–,?,·,–,?,–
O=C(NC1CCCCC1)C(c1cccs1)N(C(=O)C(F)(F)F)c1ccccc1 (configuration not stated),–,–,–,–,–,?
NC(c1csc(Nc2ncccn2)n1)C1CCCCC1 (configuration not stated),–,–,–,–,?,?
Cc1cccc(-n2ncc3c2CCCC3NC(=O)C2=CC(=O)CC(C)(C)O2)c1C (configuration not stated),–,–,–,–,8.2µM,4.61µM
CC(C)COc1ccc(C(=O)Nc2cc3nn(-c4ccccc4)nc3cc2Cl)cc1,–,?,–,–,–,–
CC(C)Oc1ccc(CNC(=O)CN2C(=O)c3cccnc3Oc3ccc(Cl)cc32)cc1,–,·,·,–,18µM,16µM
CCOc1ccccc1CNS(=O)(=O)c1ccc2[nH]c(=O)ccc2c1,–,–,–,–,?,?
O=C(NNC(=S)NC1CCCCC1)c1cccs1,–,–,–,–,–,–
O=C(NC1CCCCCC1)c1c(O)nc2sccn2c1=O,–,–,–,–,15µM,16µM
Cc1ccc(NC(=O)Nc2cccc([N+](=O)[O-])c2)cc1F,–,–,–,?,16.4µM,?
CCN1CCN(c2ccc(Nc3ccnc4ccccc34)cc2)CC1,–,–,?,?,5.8µM,12µM
CC(C)CNC(=O)C1(C)CCN1C(=O)c1ccc(C(C)(C)C)cc1 (configuration not stated),–,–,–,–,8.2µM,10µM
O=S(=O)(NCC(c1ccco1)S(=O)(=O)c1cccs1)c1ccc(Cl)cc1 (configuration not stated),–,·,·,?,?,?
CC(=O)NC(=S)Nc1ccc(NC(=O)c2cccs2)cc1,–,–,–,–,?,–
Cc1ccc(C)c(Oc2cc(NN3CCCCC3)c([N+](=O)[O-])cc2[N+](=O)[O-])c1,–,–,–,–,–,?
N#Cc1ccc(/C=C2\C=Cc3ccccc32)cc1,–,·,·,–,–,–
COc1ccc(Cn2c(=N)c(C(=O)NCC3CCCO3)cc3c(=O)n4ccccc4nc32)cc1 (configuration not stated),–,–,–,–,?,?
Cc1ccc(C(=O)Nc2sc3c(c2C(=O)O)CCCCC3)o1,–,–,–,–,15µM,?
COc1ccccc1CCn1c(=O)c(-c2ccc(F)cc2)nc2cncnc21,·,·,·,·,–,–
O=C(Nc1ccccc1N1CCCCC1)C1CCN(C(=O)c2ccc(Cl)cc2)CC1,–,–,–,?,?,23.1µM
